About 83,000 compounds went through this panel and 20% of them were active in at least one assay; those are over-represented in the sample as a whole.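 The test compound was applied at a single concentration to cells in 96-well plates for 48 hours, and percent growth was recorded.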 Values without a mark were called inactive. Calls of active or inactive are those of the source.
System: OVCAR-5 ovarian
Test: NCI-60 one-dose screen, 48 h (100 = growth as untreated, 0 = no growth, -100 = all killed)
Details: 10 µM unless noted
Protocol: Growth inhibition of the OVCAR-5 human tumor cell line is measured as a screen for anti-cancer activity. Cells are grown in 96 well plates and exposed to the test compound for 48 hours. Compounds are tested at a single concentration, which is 10^-5 M for most compounds. The reported endpoint is percent growth (GI% or GIPRCNT), where numbers from 0 - 100% represent growth inhibition, and numbers from -100% - 0 represent cell death. For example, a value of 40 represents 60% growth inhibition. A value of 0 means no net growth occurred over the course of the experiment. A value of -40 indicates 40% of cells at the beginning of the experiment died by the end of the experiment. A value of -100 means all cells are dead at the end of the experiment.
NCI-60 Human Tumor Cell Lines Screen was performed using the standard one-dose NCI protocol, which is described in more detail at https://dtp.cancer.gov/discovery_development/nci-60/default.htm.
Compounds with GIPRCNT values below 10 were considered active. Activity score was based on GIPRCNT using the following formula: […]
Score is 0 for GIPRCNT values of 100 or above, 50 for GIPRCNT values of 0, and 100 for GIPRCNT values of -100.

| Structure (SMILES) | growth |
| --- | --- |
| COc1ccc(C(=O)c2cc(C)c(OC)c(C)c2)cc1OC(=O)CCl | 39.6% |
| Cc1c(O)c(=O)n(-c2ccccc2)n1C | 87.2% |
| O=C(NCCNC(=O)c1cc(S(=O)(=O)NCCc2ccccc2)c(O)c(O)c1O)c1cc(S(=O)(=O)NCCc2ccccc2)c(O)c(O)c1O | 82.3% |
| Cc1cc(NC(=O)C2c3ccccc3C(=O)N(CC(C)C)C2c2cccs2)no1 (stereo not given) | 31.5% |
| COc1cc(/C=C/c2ccc3c(Br)cc(Br)c(O)c3n2)ccc1O | 63.2% |
| COc1ccc(C2C=C(c3ccc(Cl)cc3)N=C3SC=CN32)cc1 (stereo not given) | 121% |
| COC(=O)C1(C)COP(=O)(NC23CC4CC(CC(C4)C2)C3)OC1 (stereo not given) | 113% |
| Cc1nc2ccc(Nc3nc(Cl)nc(N4CCOCC4)n3)cc2n1Cc1ccccc1 | 104% |
| COc1ccc2c(c1)CCCC21C(=O)Nc2ccccc21 (stereo not given) | 106% |
| Cc1cc(NC(=O)c2ccc(N)cc2)ccc1N=Nc1ccc2cc(S(=O)(=O)O)cc(S(=O)(=O)O)c2c1 | 98.7% |
| CC1=NN(c2cccc(S(N)(=O)=O)c2)C(=O)C1 | 89.9% |
| O=C(Nc1ccc(Oc2ccc(NC(=O)Nc3ccccc3Cl)cc2)cc1)Nc1ccccc1Cl | 101% |
| O=C1Cc2c([nH]c3ccc([N+](=O)[O-])cc23)-c2ccccc2N1 | 12.3% |
| COc1cc2c(cc1C)NC(=O)/C2=C\c1c[nH]c2ccccc12 | 75.3% |
| CCOc1cccc(/C=N/NC(=O)Cc2ccc(Nc3ccnc(C(F)(F)F)c3)cc2)c1O | 19.6% |
| COc1ccc(-c2cnc3ccnn3c2-c2cc(OC)c(OC)c(OC)c2)cc1 | 66.1% |
| C=CCn1c(C)nc2cc(Nc3nc(N4CCCC4)nc4nc[nH]c34)ccc21 | 30.6% |
| COc1ccccc1NC(=O)OCC12COCN1COC2 | 96.4% |
| CCCCCCCCCCCCCCCCCC1=NC(C)(C)CN1C(C)(C)CO | 37.9% |
| CN1CCN(Cc2ccc(NC(=O)c3cncc(C#Cc4ccc(N)nc4)c3)cc2C(F)(F)F)CC1 | 12.5% |

| Structure (SMILES) | growth |
| --- | --- |
| NC(=S)N/N=C(/c1cccs1)C1CC1 | 90.9% |
| COc1ccc2[nH]c(C(=O)OCc3ccc4cccc(O)c4n3)cc2c1 | -66.6% (active) |
| [Ag].[Ag].[NH-]S(=O)(=O)c1ccc(N=Nc2cc(N=Nc3ccc(S([NH-])(=O)=O)cc3)c3c(NC(=O)C(Cl)Cl)cccc3c2OC(=O)C(Cl)Cl)cc1.[c-]1nccs1.[c-]1nccs1 | 120% |
| CCOC(=O)C(Nc1ccccc1)C(=O)OCC | 100% |
| CCCCN(CCCC)CCCN=c1nc2c(c(N)n1-c1ccccc1)c(=S)n(-c1ccccc1)c(=S)n2-c1ccccc1 | -60.2% (active) |
| COc1ccc(-c2n[nH]nc2-c2cc(OC)c3c(c2)OCO3)cc1 | 42.7% |
| O=C1/C(=C\c2cccn2C(=O)c2ccccc2)c2ccccc2N1c1c(Cl)cccc1Cl | 87.9% |
| COC1=CC(c2ccc[nH]2)=N/C1=C\c1[nH]c(C)c(C(=O)CCCCCCCCC(=O)O[C@H]2CC[C@H]3C4CCc5cc(O)ccc5C4CC[C@]23C)c1C (stereo not given in full) | 52.1% |
| Nc1c(C(=O)c2ccc(Br)cc2)sc2nc3c(cc12)CCCC3 | 88% |
| CCN(CC)CCCC(C)N/C(c1cccc(OC)c1)=c1\c(=O)[nH]n(-c2c3ccccc3nc3ccccc23)c(=O)\c1=C(/NC(C)CCCN(CC)CC)c1cccc(OC)c1 (stereo not given) | 1.41% (active) |
| NC(=O)Nc1ccc2ncnc(Nc3cccc(O)c3)c2c1 | 98.1% |
| C=C(C)[C@@H]1CC[C@]2(C)[C@H](CC=C3[C@@H]4C[C@](C)(C(=O)N5CCN(C)CC5)CC[C@]4(C)CC[C@]32C)[C@@]1(C)CCC#N | 88.2% |
| CN1CCN(Cc2ccc(NC(=O)c3cncc(C#Cc4ncc5cnccn45)c3)cc2C(F)(F)F)CC1 | 35.1% |
| CC1CCN(Cc2ccc(NC(=O)c3cc4ccc5cccnc5c4[nH]3)cc2)CC1 | 51.8% |
| CCCCNCC(O)c1cc2c(Cl)cc(Cl)cc2c2cc(C(F)(F)F)ccc12 (stereo not given) | -81.2% (active) |
| C#CC[C@@H]1C[C@]2(C)[C@H]3CC[C@@H]4[C@H]5C(C(=C)C)CC[C@]5(C(=O)NCCN(CCN)CCN)CC[C@@]4(C)[C@]3(C)CC[C@H]2C(C)(C)[C@H]1OC(C)=O (stereo not given in full) | 63.3% |
| Cc1n(Cc2ccc3ccccc3n2)cc[n+]1Cc1ccc2ccccc2n1 | 83.4% |
| COc1cccc(OCC(O)CN2CCN(c3ccccc3)CC2)c1 (stereo not given) | 105% |
| COc1cc2c(cc1OCCCOc1cc3c(cc1OC)C(=O)N1CCC[C@H]1C=N3)C=CC(C)(C)O2 | 115% |
| Cc1ccc(N=CNN=C(N)N)cc1 | 99.5% |
